Many of the other results were omitted from the sample, so hits are more common in it than they were.
Pf Dd2 growth – inhibitors of Plasmodium falciparum Dd2 growth. P. falciparum Dd2 growth, SYBR Green, 72 h. Potency, µM (series often up to 28.9 µM), actives largely listed as inhibitors. AID 1347417. 4.3% of 120,000 active; active = well fitted inhibition curve with a large enough effect; also: nearly all actives have a fitted effect of over 65% in size
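Readout: SYBR Green fluorescence, 485 nm excitation, 535 nm emission, after ~16 h lysis at 37C. Before that, Dd2-infected red cells (2.5% hematocrit) grew 72 h with compound, 29 uM top final concentration.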
Of the large screens only hits and unclear results are named; the others gave an inactive call; ! = repeats disagree.

Cc1ccc(C(=O)N2CCC3(CC2)N=C(c2ccccc2)NO3)cc1	none
Cn1cccc1C(=O)N1CCCC(c2nc(CCOCC3CCOCC3)no2)C1 (stereo not given)	none
COc1ccc(NC(=O)c2sc3nc(C)c(C(=O)Nc4ccc(Cl)cc4)c(-c4ccc(Br)cc4)c3c2N)cc1	none
CN1CCCC1CCn1nc(C2CCNCC2)n(Cc2ccccc2)c1=O (stereo not given)	none
COC(=O)C(C)Sc1ncnc2c1c(-c1ccccc1)cn2-c1ccc(F)cc1 (stereo not given)	Pf Dd2 growth 5.6µM
CCN(C(=O)CSc1nc(-c2ccccc2)no1)c1ccccc1	Pf Dd2 growth 3.16µM
COc1ccccc1-c1nc2c(c(SCc3cccc(Cl)c3)n1)Cc1c(CO)cnc(C)c1O2	Pf Dd2 growth 2.51µM
CCc1ccc(NC(=O)Cn2c(C)ccc(NS(=O)(=O)c3ccccc3)c2=O)cc1	none
C=CCNC(=O)[C@@H]1Cc2cn(Cc3cc(C)on3)c3cccc(c23)[C@H](CC(C)C)N1	none
Cc1ccc2oc(=O)c3cnn(CC(=O)Nc4ccc(Br)cc4C)c3c2c1	none
COc1ccc(CCNC(=O)[C@H]2CCC[C@H]2NC(=O)c2ccncc2)cc1OC	none
O=C(CC(c1cccc(O)c1)c1ccccc1Cl)NCc1cccnc1 (stereo not given)	none
COc1ccc(-c2nnc(C[C@@H]3C[C@@H](C(C)C)[C@H](CN(C)CCC#N)C=C3C)o2)cc1	Pf Dd2 growth 7.9µM
Cc1cccc(OCC(=O)N2CCC3(CC2)N(C)C(=O)CS3(=O)=O)c1	none
CCN(CC)CCNC(=O)c1ccc2c(c1)N(Cc1ccccc1)C(=O)c1ccccc1S2=O (stereo not given)	none
COc1ncccc1-c1nccc2c(=O)cc(-c3ccncc3)oc12	none
Cc1ccccc1C(=O)Nc1nnc(S(=O)(=O)N2c3ccccc3CC2C)s1 (stereo not given)	none
CC(=O)Nc1nc2n(n1)C(c1ccc(F)cc1)C=C(c1ccc(Cl)cc1)N2 (stereo not given)	Pf Dd2 growth 10µM
COCCCNc1ncccc1-c1cc(-c2ccccc2)nc2c(C)noc12	none
COc1ccccc1OCC(=O)NCC1CCCN(Cc2ccc(C)c(C)c2)C1 (stereo not given)	none
CC(=O)NCC(=O)N1Cc2ccccc2CC2(CCN(C)C2)C1 (stereo not given)	none
O=C([C@@H]1C[C@@H]2C=C[C@H]1C2)N1CCc2c(nc(-c3cccnc3)[nH]c2=O)C1	none
CC(=O)N1CCC(N[C@H]2C[C@@H](Cc3cc(CCO)on3)C2(C)C)CC1	none
NC(=O)C1CCN(C(=O)c2ccc3c(c2)N(Cc2cccc(Cl)c2)C(=O)c2ccccc2S3=O)CC1 (stereo not given)	none
COc1ccc(NC(=O)c2ccc3c(c2)OCCN(c2ccccc2)C3)cn1	none
Cn1ccc2c(C(=O)NCC3CCC(=O)N3)nc(-c3ccccc3C#N)cc21 (stereo not given)	none
COC(=O)CCC(=O)N1CCCC(CCc2c(F)cccc2F)C1 (stereo not given)	none
CNC(=O)[C@@H]1C[C@@H](O)CN1C1CCN(C(=O)C2CCCC2)CC1	none
O=C(c1cccc(Cn2cccn2)c1)N1CCn2nc(C(=O)N3CCCC3)cc2C1	none
c1cc(-c2nc(C3CCOCC3)nn2CC2COCCO2)[nH]n1 (stereo not given)	none
CC1=C[C@@H](CNC(=O)C2CC2)[C@H](C(C)C)C[C@H]1Cc1nc2ncccc2[nH]1	none
Cc1ccc(-c2nnc(SCC(=O)NC3CCCC3)nc2-c2ccc(C)cc2)cc1	Pf Dd2 growth 5µM
Cc1nc(SCC(=O)Nc2ccc(C)c(Cl)c2)cc(-c2ccccc2)n1	none
COC(=O)[C@@H]1Cc2ncn(Cc3ccc(OC)cc3)c2CN1C(=O)c1cccs1	none
COc1ccc(CN2CCCC(c3nn(-c4ccc(Cl)cc4)c(=O)[nH]3)C2)cc1 (stereo not given)	none
Cc1oc2ccc(O)c(CN(C)Cc3ccccc3)c2c1C(=O)Nc1ccccc1	Pf Dd2 growth 1.12µM
O=C(COc1ccc(F)cc1)N1CC(c2nc(CCOCC3CCOCC3)no2)C1	none
COc1ccc(-c2nn(-c3ccccc3C)cc2CN2CCN(C)C(=O)[C@@H]2C)cc1F	none
O=C(CCC1CCCC1)N1CCC(Cc2nc(C3CCOCC3)no2)CC1	none
Cc1ccc(CN2CCc3oc(C)c(C(=O)NCCN4CCCCC4)c3C2)cc1	Pf Dd2 growth 1.41µM
Cc1nnc(-c2cc(-c3cccc([S+](C)(=O)[O-])c3)ccn2)n1CCc1ccccc1	none
CCn1cc(-c2ccc(OC)cc2)cc1C(=O)NC(C)c1cccnc1 (stereo not given)	none
CCC(NS(=O)(=O)c1ccc(C(=O)NC2CC2)cc1)c1cnn(C)c1 (stereo not given)	none
O=[S+]([O-])(c1ccccc1)N1CCn2c(nnc2-c2ccncc2)C1	none
CN(C)C[C@@H]1CN(c2ccccn2)C[C@H]1NC(=O)c1ccsc1	none
CC(C)CCN(C1CCOCC1)C1CCN(Cc2ccc[nH]2)CC1	Pf Dd2 growth 3.16µM
COc1ccc(CN2CCOC[C@H](Oc3cccc(C)n3)C2)cc1	none
COCC1CN(C(=O)CCn2nc(C)cc2C)CC12CCOCC2 (stereo not given)	none
COc1ccc(C(=O)N2CC[C@@H]3CN(S(C)(=O)=O)[C@@H]3C2)cn1	none
COc1ccc2[nH]c3c(c2c1)CCNC31CCN(C(=O)C2CCN2C2CCCCC2)CC1 (stereo not given)	Pf Dd2 growth 13µM
Cc1ccc(-c2noc([C@@H]3Cc4nc[nH]c4CN3C(=O)c3ccc(F)cc3)n2)cc1	none
CC1CCCCN1C(=O)Cn1ncc2c3ccccc3n(Cc3ccccc3F)c2c1=O (stereo not given)	Pf Dd2 growth 13µM
Cc1cccc(-c2ccccc2C(=O)N2CCCC(CO)(Cc3ccccc3F)C2)c1 (stereo not given)	none
CC1CCN(S(=O)(=O)c2ccc3c(c2)oc(=O)n3CC(=O)NC(C)c2ccccc2)CC1 (stereo not given)	Pf Dd2 growth 11µM
CN(C)c1nccnc1OC1CCN(C(=O)c2ccn[nH]2)C1 (stereo not given)	none
Cc1oc2c(c1C(=O)N1CCN(C3CCCC3)CC1)CN(Cc1cccc(F)c1)CC2	Pf Dd2 growth 8.9µM
Cc1ncoc1C(=O)N1CCC(N2CC(OCC3CC3)C23CCOCC3)CC1 (stereo not given)	none
O=C(NC1CCCC1)c1ccc2c(c1)N(S(=O)(=O)c1ccccc1)CC2	none
CC(C)NC[C@H]1O[C@@H]2C[C@@H](CC(=O)N3CCOCC3)O[C@@H]2[C@@H]1O	none
COC(=O)c1c(NC(=O)c2ccc(S(=O)(=O)N(C)C3CCCCC3)cc2)sc2c1CCN(C)C2	Pf Dd2 growth 8.9µM
Cc1cccc(CSc2nc3c([nH]c4ccccc43)c(=O)n2C)c1	none
C=CCNC(=O)CCc1nnc(-c2cccc(OC(C)C)c2)[nH]c1=O	none
O=C(CSc1nc2c([nH]c3ccccc32)c(=O)n1-c1ccccc1)N1CCCCCC1	none
c1cc2nc(C3CCN(C4CCCCC4)C3)[nH]c2cn1 (stereo not given)	none
CC(=O)NCCc1ncc(C)n1C1CCCC1	none
CCCCN(CC)CCCNC(=O)c1cn(CC)c2ccc(S(=O)(=O)N3CCc4ccccc4C3)cc2c1=O	Pf Dd2 growth 10µM
Cc1nn2c(c1-c1ccccc1C(C)C)N(Cc1ccc(C(=O)O)s1)CCC2	none
COC(=O)[C@@H]1Cc2nc[nH]c2CN1C(C)C	none
CCOc1cc(-c2cc(C(=O)O)c3c(-c4ccccc4)[nH]nc3n2)ccc1O	none
COc1ccc(Cl)cc1NC(=O)c1c(NCc2cccnc2)sc2c1CCC(C)C2 (stereo not given)	Pf Dd2 growth 8.91µM

Screens: PubChem BioAssay, National Center for Advancing Translational Sciences (NCATS)
